Sfp PPTase inh: qHTS Assay for Inhibitors of Bacillus subtilis Sfp phosphopantetheinyl transferase (PPTase); 4'-phosphopantetheinyl transferase ffp (Bacillus subtilis), Q9F4F7; Biochemical Sfp PPTase activity, qHTS; Potency, µM, for inactives: largest response in the series, negative = inhibition, usual class: inhibitors; 3.5% of 310,000 active; AID 1490, 2009;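 note: the enzyme is Sfp with the accession as filed and its product quenches rhodamine fluorescence; 0% = enzyme reaction without inhibitor and -100% = no enzyme wells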
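Buffer: 50 mM Hepes-Na pH 7.6, 10 mM MgCl2, 0.01% Nonidet P-40, 0.01% BSA. Enzyme 15 nM, pre-exposed to compound 15 min; substrates then added and fluorescence change tracked over 30 min.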
HP1b chromo inh: HTS for Inhibitors of HP1-beta Chromodomain Interactions with Methylated Histone Tails | Chromobox protein homolog 1 (Homo sapiens), P83916 | AlphaScreen HP1-beta / biotin-H3K9me3 peptide binding | Potency, µM (highest dose often 114 µM), inactives show at the highest dose activity change, negative = inhibition, actives largely listed as inhibitors | 0.56% of 390,000 active | AID 540317, 2011; note: nearly all actives have a fitted effect of over 70% in size
Target sequence (P83916 whole entry, looked up): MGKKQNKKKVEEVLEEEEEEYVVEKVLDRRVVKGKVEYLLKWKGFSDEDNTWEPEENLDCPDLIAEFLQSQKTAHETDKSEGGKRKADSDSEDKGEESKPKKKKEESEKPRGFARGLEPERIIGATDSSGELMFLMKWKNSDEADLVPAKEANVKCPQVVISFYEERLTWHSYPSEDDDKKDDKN
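AlphaScreen: HP1-beta (50 nM) preformed 30 min with biotin-H3(1-18)K9me3 peptide (50 nM) in PBS pH 7.4, 0.01% Tween-20. Compound added for 30 min at RT, then streptavidin donor/nickel chelate acceptor beads (10 ug/mL) for 30 min.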
BAZ2B block: qHTS Assay for Inhibitors of BAZ2B | Bromodomain adjacent to zinc finger domain protein 2B (Homo sapiens), Q9UIF8 | AlphaScreen BAZ2B-H3K14Ac peptide displacement | Potency, µM (series often up to 114 µM), for inactives: at the highest dose activity change, negative = inhibition, actives largely listed as inhibitors | 4.4% of 360,000 active | AID 504333, 2011; note: % is set by controls: 0 for no effect and ±100 for the full control effect; nearly all actives have a fitted effect of over 60% in size
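AlphaScreen displacement of biotin-H3(5-23)K14Ac peptide (50 nM final) from BAZ2B (50 nM final) in PBS pH 7.4, 0.01% Tween-20; complex preformed 30 min RT, then compounds (top 110 uM) 30 min RT, beads 20 min dark.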
TDP1 inh: qHTS Assay for Inhibitors of Tyrosyl-DNA Phosphodiesterase (TDP1). Tyrosyl-DNA phosphodiesterase 1 (Homo sapiens), Q9NUW8. recombinant TDP1, AlphaScreen DNA substrate cleavage. Potency, µM (top dose mostly 130 µM), without a hit: at the highest dose activity change, negative = inhibition, usual class: inhibitors. 0.28% of 350,000 active. AID 485290, 2010; note: % is set by controls: 0 for no effect and ±100 for the full control effect; nearly all actives have a fitted effect of over 40% in size
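Tdp1 1 nM final; 15 min RT w/ cpd; substrate 15 nM, 5 min; beads 10 ug/ml, 10 min; AlphaScreen read. Neg ctrl: no enzyme.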
G9a inh: qHTS Assay for Inhibitors of Histone Lysine Methyltransferase G9a; Histone-lysine N-methyltransferase EHMT2 (Homo sapiens), Q96KQ7; AID 504332, 2011; Potency, µM (doses to about 102 µM), without a hit: top-dose activity, negative = inhibition, hits mostly inhibitors; G9a H3K9 monomethylation, AlphaScreen, 2 h; 8.8% of 350,000 active; note: % is set by controls: 0 for no effect and ±100 for the full control effect; nearly all actives have a fitted effect of over 75% in size
Target sequence (Q96KQ7 913-1193 limits assumed): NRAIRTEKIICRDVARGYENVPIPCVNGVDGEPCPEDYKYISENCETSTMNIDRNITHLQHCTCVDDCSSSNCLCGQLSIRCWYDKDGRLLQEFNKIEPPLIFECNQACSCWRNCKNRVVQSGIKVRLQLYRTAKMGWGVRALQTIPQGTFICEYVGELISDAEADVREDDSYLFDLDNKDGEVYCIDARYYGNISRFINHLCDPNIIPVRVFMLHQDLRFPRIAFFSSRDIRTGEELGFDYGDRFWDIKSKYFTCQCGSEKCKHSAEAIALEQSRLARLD
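AlphaScreen detection with an anti-monomethyl H3K9 antibody quantified product after a 2 h room-temperature reaction containing 500 nM biotinylated H3K9 peptide, 20 µM SAM and 20 nM enzyme, which had been preincubated 15 min with compound.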
JMJD2A Tudor inh: qHTS Assay for Inhibitors of JMJD2A-Tudor Domain; Lysine-specific demethylase 4A (Homo sapiens), O75164; AlphaScreen JMJD2A-Tudor / H3K4me3 peptide binding; Potency, µM (doses to about 114 µM), inactives show at the highest dose activity change, negative = inhibition, hits mostly inhibitors; 4.4% of 390,000 active; AID 504339, 2011; note: % is set by controls: 0 for no effect and ±100 for the full control effect; nearly all actives have a fitted effect of over 50% in size
* hit, by the source's call; u = inconclusive; x = no result given; [ ] = remark or other dose. The list is not random: actives were taken first. Their share in the collection is about 12%. Calls come from the whole dose curve; as a rule, active = well fitted curve in the direction sought with a large enough effect; inconclusive = small, poorly fitted or top-dose-only effect, or another doubt; inactive = no such curve, though single readings can be large; an effect the other way counts as inactive or inconclusive. Potency is the fitted concentration of half-maximal effect.

SMILES	Sfp PPTase inh	HP1b chromo inh	BAZ2B block	TDP1 inh	G9a inh	JMJD2A Tudor inh
O=C(O)c1ccc(N/N=C/C=C/c2ccc([N+](=O)[O-])o2)cc1	u	u	40µM*	-14%	32µM*	45µM*
O=C(NNC(=O)c1ccccc1O)c1ccc(Cl)c(S(=O)(=O)N2CCCCC2)c1	x	33%	5%	-6%	4%	-19%
Nc1c(-c2ccc(Cl)cc2)cnn1-c1ccccc1	9%	59%	-25%	x	-1%	-5%
COc1ccccc1N1CCN(/N=C/c2ccc(C(=O)O)cc2)CC1	18%	32%	1%	x	-8%	-17%
Cc1ccc(CCNC(=O)C2CCN(S(=O)(=O)c3ccc4c(ccn4C)c3)CC2)cc1	x	21%[57 µM]	2%	7%	-2%[59 µM]	2%
Cc1cc(C(F)(F)F)nn1CC(=O)NNC(=S)Nc1ccc(Cl)cc1	26%	-4%	2%	12%	8%[2.33 µM]	-7%
Cc1ccccc1NC(=S)Nn1cnnc1	22µM*	u	u	4%	x	-25%
CCCCOC(=O)c1ccc(NC(=O)C2(c3cccs3)CCOCC2)cc1	x	55%	18%	0%	-2%[59 µM]	5%
CS(=O)(=O)N(CC(=O)NCc1ccc2c(c1)OCO2)Cc1ccccc1	-20%	u	-13%	-1%	-26%[12.7 µM]	18µM*
CC(C)CN(C(=O)CCNC(=O)c1ccc(Cl)cc1)C1CCS(=O)(=O)C1 (stereo unspecified)	x	15%[57 µM]	x	0%	x	-8%
CCOC(=O)c1ccc(NC(=O)CN(Cc2ccc(C)cc2)S(=O)(=O)c2ccc(C)cc2)cc1	x	40%	3%	3%[2.28 µM]	15%[59 µM]	-12%
COc1ccc(Oc2ncc3nc(CCc4ccccc4)c(=O)n(C)c3n2)cc1	-16%	x	x	x	8%[12.7 µM]	x
O=C(c1ccco1)N1N=C(c2cccs2)CC1c1ccc(F)cc1 (stereo unspecified)	56µM*	28%	-3%	9%	-29%[59 µM]	-14%
CCOC(=O)Cc1csc(NC(=O)Nc2ccc(OC(F)(F)F)cc2)n1	8%	7%	3%	1%	x	-6%
CCOc1cc(/C=C2\C(=O)N(Cc3ccco3)C(C)=C2C(=O)OC)ccc1O	20µM*	20µM*	50µM*	2%	8.9µM*	18µM*
CC(O)CNCCCOc1cccc(Oc2ccccc2)c1 (stereo unspecified)	-21%	15%	28µM*	x	x	22µM*
Cc1ccc(C(C(=O)Nc2ccc3c(c2)OCO3)N(C)C(=O)Cc2c[nH]c3ccccc23)cc1 (stereo unspecified)	7%	-15%	u	11%	40µM*	u
COc1ccc(/C=N/Nc2ccccc2C(=O)O)cc1Cn1cc([N+](=O)[O-])cn1	6%	-15%	50µM*	2%	22µM*	u
Clc1ccc(C=Cc2ccccn2)cc1	x	31%[57 µM]	x	x	x	23%
CN(C)c1ccc(C(c2ccc(N(C)C)cc2)C(O)c2ccccc2)cc1 (stereo unspecified)	x	u	x	x	x	22µM*
CCCCCC1=C2CNC(CC(C)C)(C(=O)OC)C=C2C(C)C1=O (stereo unspecified)	-11%	x	x	4%	x	x
Cc1cccc(-n2c(=O)c3c4c(sc3n3c(=S)[nH]nc23)CCC4)c1	u	28%	-30%	-1%	u	18µM*
O=C(CCc1ccccc1)NNC(=S)NCCc1ccccc1	16%	u	-10%	2%	-11%	-16%
Cc1cc(-c2nsc(=O)o2)c(S(C)(=O)=O)s1	-84%	u	0%	7%	2µM*	u
